Data taken from publication PMC3795721, “Screening for Protein-DNA Interactions by Automatable DNA-Protein Interaction ELISA”.

Target: AT4G31550 (Arabidopsis thaliana, UniProt Q9SV15 228-325)
Assay: DPI-ELISA; DPI-ELISA, streptavidin 384-well plate, 1-2 pmol biotinylated dsDNA per well, crude native E. coli extract, anti-His detection; buffer as in Brand et al. [46],; high values mean tight binding
Conditions: tags: C-terminal His (pET-DEST42); label: 5' biotin on forward strand; dsDNA, one strand shown

Sequence of AT4G31550 (Q9SV15 228-325): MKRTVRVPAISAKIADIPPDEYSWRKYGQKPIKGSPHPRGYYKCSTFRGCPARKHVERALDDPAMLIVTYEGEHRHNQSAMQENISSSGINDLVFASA

Sequence | binding signal [absorbance]
AAAAAAGGGGTCCTTTTCCAATGTCTAAAA | 0.605 ± 0.0495
AAAAAATTTTGTTTTTGCTTTTCCTTAAAA | 0.38 ± 0.0566
AAAAAACCTTACTGTTGATTCTGGTTAAAA | 0.635 ± 0.134
AAAAAATCTATTCCATTTCGCCTTCTAAAA | 0.68 ± 0.141
AAAAAAATCGTTGTTATCGTATTTATAAAA | 0.565 ± 0.12
AAAAAACGCCTTATGCCTCCCGCTCGAAAA | 0.675 ± 0.0354
AAAAAACCTTACCTCATCCCTATCCCAAAA | 0.605 ± 0.134
AAAAAACCCTAACGAATGCTTTTCGGAAAA | 0.66 ± 0.0849
AAAAAATAAATCGCGGCTACTGCTTCAAAA | 0.55 ± 0.141
AAAAAATTCCGCGTGTATGTGTACGTAAAA | 0.72 ± 0.212
AAAAAAATCCATATTATTGCTACCCGAAAA | 0.595 ± 0.0636
AAAAAATTTGTACTTTAAGTTTACATAAAA | 0.56 ± 0.0849
AAAAAACTACTACCTTTGCCTAAGCGAAAA | 0.685 ± 0.0919
AAAAAAAAGAGCCTGGGGGTTCGCATAAAA | 0.655 ± 0.0636
AAAAAATTCTTTTTTCTTCAAGGTCTAAAA | 0.565 ± 0.0212
AAAAAACTACAACCTGCGCGGTGGTCAAAA | 0.775 ± 0.0636
AAAAAAATATTTGAGCTAGGTTATCAAAAA | 0.57 ± 0.113
AAAAAATACATTTGACTTTGGGTTTCAAAA | 3.4 ± 0.297
AAAAAAACCCGGCCGCCATGGTAGTAAAAA | 0.7 ± 0.212

Sequence | binding signal [absorbance]
AAAAAAGGTTTAGCCCATGCCTGTGCAAAA | 0.645 ± 0.12
AAAAAAATGATTGCCAATGCTCGCAAAAAA | 0.73 ± 0.156
AAAAAACTACGTATATTCAGGCCCTAAAAA | 0.68 ± 0.113
AAAAAAGTGTTTGTGCTTCTCTCTGTAAAA | 0.58 ± 0.0707
AAAAAAAGGTTTGGGCTTCACGTTATAAAA | 0.725 ± 0.12
AAAAAAGCCATCATGGTTAGTGTACAAAAA | 0.665 ± 0.148
AAAAAATCAACCATTATGGTATTACTAAAA | 0.79 ± 0.212
AAAAAATTCAGAGCTTCGAGGTTCCGAAAA | 0.66 ± 0.0707
AAAAAACTCTTAAGGAAAGTTCCGACAAAA | 0.645 ± 0.12
AAAAAAGTCTCACCTTTAGTCTTAATAAAA | 0.64 ± 0.0283
AAAAAATCTGTTCTCGTTTCCCCTTCAAAA | 0.805 ± 0.262
AAAAAAATTCGCAACCCTCACGTTCGAAAA | 0.67 ± 0.0566
AAAAAATGGTCGTCGTACTCGTGGTCAAAA | 2.96 ± 0.424
AAAAAAGTCTGCGTCCTACCCCATTCAAAA | 1.04 ± 0.184
AAAAAAGTATAACGTGTTGTTGACCGAAAA | 3.455 ± 0.0212
AAAAAAACAGCTCGGTGCCACTGTGGAAAA | 0.61 ± 0.0424
AAAAAATTACGTTTGTATTTGTAAAA | 0.555 ± 0.0636
AAAAAACGGTAAGTCGACAAAA | 0.545 ± 0.0354
AAAAAAATTCATGCTATTTAACCTTAAAAA | 0.745 ± 0.0919
